From ChEMBL document CHEMBL3988442, “University of Dundee, Small-Polar-MMV Screening Library” (2021) come the findings set out here.

Hit rate of the full screen: of about 69,000 compounds, about 950 (1.4%) showed an effect of 50% or more. This is one part of a sample in which strong results are shown more often than they occur.

This assay relates to Mycobacterium tuberculosis. In words: Cornell M. t heat shock assay. Also: in the data most compounds retested in dose-response had high values. The arrangement: dose or concentration left out as unconfirmed. It is filed as functional, organism-based.
For the compound `Cc1cc(NC(=O)c2nc(N3CCCC3)ncc2Cl)nc(C(C)C)n1`, the “Percent Effect” value is 105.6%.

On to `Fc1ccccc1CN1CCC(c2noc(-c3ccccn3)n2)CC1`, for which the “Percent Effect” value was 13.63%. As to `COCCNC1(c2ccc(Cl)cc2)CCOCC1`, the “Percent Effect” value came out at 20.91%. On to `CC(=O)N1CCC12CCN(Cc1ccco1)CC2.O=C(O)C(F)(F)F`, for which the “Percent Effect” value is given as -13.47%. Take `NCC(c1ccc(Cl)cc1)N1CCc2sccc2C1` (stereo not drawn): the “Percent Effect” value is recorded as 22.77%. For the compound `c1cnnc(N2CCCC2CNCc2nc3ccccc3o2)c1` (stereo not drawn), the “Percent Effect” value is 103.1%. Consider `O=C(O)C(F)(F)F.O=C(O)C(F)(F)F.O=C(O)CN1CCC(F)(F)C2(CCN(c3ccccc3)C2)C1` (stereo not drawn), for which the “Percent Effect” value is on record as 100.8%. Consider `COc1ncc(C2(O)CCN(Cc3ccc(F)c(F)c3)CC2)c(OC)n1.Cl`, for which the “Percent Effect” value is listed as 2.429%. Regarding `Cc1cnc(CNC(=O)[C@@]23CCO[C@@H]2CCN(c2ncccn2)C3)cn1`, the “Percent Effect” value was 39.63%. Regarding `O=c1c2cnc(N3CCOCC3)nc2ccn1Cc1ccco1`, the “Percent Effect” value came out at -1.985%.

For `COCC(=O)NC1CC2(CCN(Cc3ccco3)CC2)c2ccccc21.O=C(O)C(F)(F)F` (stereo not drawn), the “Percent Effect” value was -0.75%. Turning to `CCOC1COC2(CCN(Cc3cccnc3OC)CC2)C1.O=C(O)C(F)(F)F.O=C(O)C(F)(F)F` (stereo not drawn), the “Percent Effect” value was 16.61%.

For the compound `COc1c(CNC(c2ccccc2)c2ccc(F)cc2)c(C)nn1C` (stereo not drawn), the “Percent Effect” value is given as -7.995%.

On to `N#Cc1ncn(Cc2c(F)cccc2Cl)n1`, for which the “Percent Effect” value was -2.259%. To `O=C(O)C(F)(F)F.O=C1CC(c2cccnc2)C2(CCN(S(=O)(=O)C3CC3)CC2)N1` (stereo not drawn) belongs -6.88%; to `CCC(CN1CCN(C)CC1)NC(=O)C1(c2cccc(F)c2)CC1.O=C(O)CC(O)(CC(=O)O)C(=O)O` (stereo not drawn), 1.881%; to `COc1ccc(F)c(CN2CCCC3(CCN(S(C)(=O)=O)C3)C2)c1` (stereo not drawn), -18.53%. For `CCN(Cc1noc(C)n1)C(=O)CCn1c(C)cc2ccccc21`, the “Percent Effect” value worked out at 72.72%. Take `Cl.NC(=O)C1CN(c2ccc(F)cc2)CCN1` (stereo not drawn): the “Percent Effect” value is recorded as 7.399%.

For `CC1CN(Cc2nccn2C)CCN1c1ccc2nncn2n1` (stereo not drawn), the “Percent Effect” value is reported as -15.38%.

Regarding `CNC(=O)[C@@]12CCO[C@@H]1CCN(S(=O)(=O)c1cccnc1)C2.O=C(O)C(F)(F)F`, the “Percent Effect” value came out at 3.091%.

`CCOCC1CN(c2ccc(C)nn2)Cc2cnn(CC)c21.O=C(O)C(F)(F)F.O=C(O)C(F)(F)F` (stereo not drawn): the “Percent Effect” value is recorded as 34.67%. `CC(=O)N1CCCC(c2cccc(-n3ccnc3)n2)C1` (stereo not drawn): the “Percent Effect” value is -20.38%. Consider `CN(C)Cc1cc(=O)n2c(n1)CN(S(=O)(=O)C1CC1)CCC2.O=C(O)C(F)(F)F`, for which the “Percent Effect” value is reported as 14.69%. The value for `COc1cc2c(cc1CNC(Cc1cccs1)c1nccs1)OCCO2.Cl` (stereo not drawn) was 2.723%. As for `CS(=O)(=O)CC(=O)N1C[C@H]2CCC[C@@]2(COCc2ccccn2)C1.O=C(O)C(F)(F)F`, the “Percent Effect” value was 1.254%. The value for `Cc1cnn(CC2CCCN2CC(=O)Nc2cc(C(C)C)no2)c1` (stereo not drawn) was 98.13%. As for `Cc1ncsc1C(=O)NCCn1nc(C2CCNC2)c2cccnc21.Cl` (stereo not drawn), the “Percent Effect” value is -3.491%. To `O=C(O)C(F)(F)F.O=C(c1ccc[nH]1)N1CCCn2c(CNC3CCC3)nnc2C1` belongs 92.9%. The value for `Cc1cccc(CN2CCC3(CC2)CN(c2cccnc2)C(=O)CO3)n1.O=C(O)C(F)(F)F.O=C(O)C(F)(F)F` was -14.12%; that for `O=C(O)C(F)(F)F.c1cn2c(n1)CN(Cc1ccsc1)CC(Cn1cncn1)C2` (stereo not drawn) was -22.01%; that for `Cl.O=C(Nc1ccc(F)cc1)C(c1ccccc1)N1CCOCC1` (stereo not drawn) was -22.41%.

As to `c1[nH]c(CC2CCCC2)nc1CN1CCCC2(CCOC2)C1` (stereo not drawn), the “Percent Effect” value is -0.6443%. With `O=C(c1cccs1)N1CC[C@H]2C[C@@H](c3nnc(C4CC4)o3)O[C@@H]2C1`, the “Percent Effect” value is 56.75%. As to `COc1cccc(-c2cccc(-c3ccn(CC4COCCO4)n3)c2)n1` (stereo not drawn), the “Percent Effect” value is recorded as -12.43%. Consider `O=C(NCCc1cccs1)[C@H]1CO[C@H]2CCNC[C@H]2C1.O=C(O)C(F)(F)F`, for which the “Percent Effect” value is given as 0.5431%. The value for `CCSc1ccccc1C(=O)N(CCOC)Cc1ccoc1` was -23.21%; that for `COc1coc(C(=O)Nc2nc(-c3ccccn3)cs2)cc1=O` was 1.222%; that for `C=C(C)CN1CCN(Cc2cnc(-c3ccccc3C)nc2)CC1.O=C(O)CC(O)(CC(=O)O)C(=O)O` was 1.349%. In the case of `COc1ccc(C2CCCN2S(=O)(=O)N(C)C)cc1` (stereo not drawn), the “Percent Effect” value stood at -0.3722%.

Turning to `COc1cccc(CN2CCCC2c2c(C)nn(C)c2C)c1` (stereo not drawn), the “Percent Effect” value was 27.85%.

As to `Cc1cc(C)cc(CNC(C)c2c(C)nn(C)c2C)c1` (stereo not drawn), the “Percent Effect” value was -33.33%. For the compound `c1coc(-c2nc3c(c(NCc4n[nH]c5c4CCC5)n2)CCNCC3)c1`, the “Percent Effect” value turned out to be -50.31%. `Clc1cccc(N2CCC(NCc3ncc[nH]3)C2)c1` (stereo not drawn): the “Percent Effect” value was 62.08%. Regarding `CN1CCN(C(=O)c2nnc3ccc(Cl)cc3n2)CC1`, the “Percent Effect” value is 68.14%. As to `O=C(O)C(F)(F)F.O=C(O)C(F)(F)F.c1ccc(N2CCC3(COCCN(c4ncccn4)C3)C2)nc1` (stereo not drawn), the “Percent Effect” value is listed as 3.163%. As to `Cc1occc1C(=O)NCC(=O)NCCOc1ccc2c(c1)CCC2`, the “Percent Effect” value is 50.55%.

Turning to `O=C(CN1CCCC1Cn1cncn1)Nc1cccnc1` (stereo not drawn), the “Percent Effect” value came out at 62.16%. With `CC(C)Nc1cccc(CC2CCN(C)C2)n1.O=CO` (stereo not drawn), the “Percent Effect” value is recorded as 4.45%. On to `CN(C)c1nc(N)nc(CN2CCCC(c3ccccc3)CC2)n1` (stereo not drawn), for which the “Percent Effect” value is recorded as -13.13%. In the case of `CCN1C(=O)CC[C@]12CC[C@@H](NC(=O)NCc1cccnc1)CC2.O=C(O)C(F)(F)F`, the “Percent Effect” value is 4.335%. Consider `CC(C)Cn1cnc2ccc(NC(=O)CCCn3cccn3)cc2c1=O`, for which the “Percent Effect” value was determined as 60.75%. In the case of `CCCC(O)CN1CCC(=O)N(Cc2ccccc2)Cc2ccccc21` (stereo not drawn), the “Percent Effect” value stood at 5.738%. In the case of `COc1cc(Cl)cc(CN2CCCC(N3CCCC3)C2)c1OC` (stereo not drawn), the “Percent Effect” value is 98.75%. With `Cc1oncc1C(=O)NCc1cc(=O)n2c(n1)CN(CC1CC1)CCC2.O=C(O)C(F)(F)F`, the “Percent Effect” value came out at -32.57%.

`CC(C)(C)c1n[nH]cc1CNCC1CCN(C2CC2)C1.Cl` (stereo not drawn): the “Percent Effect” value came to 85.37%. `CN(CC(=O)N(C)C1CCCCC1)Cc1nc2ccccc2c(=O)[nH]1`: the “Percent Effect” value was 97.32%. To `Cn1cc(-c2nc(CN3CCc4c(ncn4C)C3)cs2)cn1` belongs -15.5%; to `O=C(c1ccco1)N1C(CN2CCOCC2)[C@]2(O)CC[C@H]1CC2` (stereo partly drawn), 30.59%; to `Cc1cccc(Nc2cc(C)nc(C3CCCCN3CC(N)=O)n2)n1` (stereo not drawn), -15.32%. Consider `Cc1csc(CN2C[C@@H]3COC[C@]3(COCC(=O)N(C)C)C2)n1.O=C(O)C(F)(F)F`, for which the “Percent Effect” value stood at -22.07%. In the case of `COc1cc(COCC2CCN(Cc3cccnc3)CC2)cc(OC)c1.O=C(O)C(=O)O`, the “Percent Effect” value is recorded as -22.42%. For the compound `Cc1ccccc1C(C)NC(=O)Cc1c(C)nc2cc(=O)[nH]n2c1C` (stereo not drawn), the “Percent Effect” value is 33.63%.
